# Results from the supplement of paper PMC8728848.
# This is one part of a sample in which the strongest signals are shown more often than they occur.
# What was measured:
# Assay in all cases: glycan array binding signal (z-score within array); higher = stronger binding
# Settings in all cases: glycan notation: IUPAC condensed, linker removed
# [1] = molecular target: Fuc(a1-2)Gal(b1-3)GalNAc(a1-3)[Fuc(a1-2)]Gal(b1-4)GlcNAc
# Procedure, shortened: (§1)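 Arrays were curated from the Consortium for Functional Glycomics database, 3228 in total, and kept only where the protein sequence was available. Binding is expressed as a within-array Z-score. This score was averaged across arrays of the same protein sequence at different concentrations or buffers and across linkers, and negative values can be read as non-binding.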
# [2] = molecular target: Fuc(a1-2)[Gal(a1-3)]Gal(b1-3)GlcNAc(b1-2)Man(a1-3)[Fuc(a1-2)[Gal(a1-3)]Gal(b1-3)GlcNAc(b1-2)Man(a1-6)]Man(b1-4)GlcNAc(b1-4)[Fuc(a1-6)]GlcNAc
# Procedure, shortened: as §1
# [3] = molecular target: Fuc(a1-2)[Gal(a1-3)]Gal(b1-3)GlcNAc(b1-3)GalNAc
# Procedure, shortened: as §1
# [4] = molecular target: Fuc(a1-2)[Gal(a1-4)]Gal(b1-4)GlcNAc
# Procedure, shortened: as §1
# [5] = molecular target: Fuc(a1-2)[GalNAc(a1-3)]Gal(b1-3)GlcNAc(b1-6)GalNAc
# Procedure, shortened: as §1
# [6] = molecular target: Fuc(a1-2)[GalNAc(a1-3)]Gal(b1-4)GlcNAc(b1-3)Gal(b1-4)GlcNAc
# Procedure, shortened: as §1
# [7] = molecular target: Fuc(a1-3)[Gal3S(b1-4)]GlcNAc
# Procedure, shortened: as §1
# [8] = molecular target: Gal(a1-3)Fuc(a1-2)Gal(b1-4)GlcNAc(b1-3)[Gal(a1-3)Fuc(a1-2)Gal(b1-4)GlcNAc(b1-6)]GalNAc
# Procedure, shortened: as §1
# [9] = molecular target: Gal(a1-3)Gal(b1-4)GlcNAc(b1-2)Man
# Procedure, shortened: as §1
# [10] = molecular target: Gal(a1-3)Gal(b1-4)GlcNAc(b1-2)Man(a1-3)[Gal(a1-3)Gal(b1-4)GlcNAc(b1-2)Man(a1-6)]Man(b1-4)GlcNAc(b1-4)GlcNAc
# Procedure, shortened: as §1
# [11] = molecular target: Gal(a1-3)[Gal(a1-4)]Gal(b1-4)GlcNAc
# Procedure, shortened: as §1
# Gal(a1-4)Gal(b1-4)Glc = molecular target: Gal(a1-4)Gal(b1-4)Glc
# Procedure, shortened: as §1
# Gal(a1-4)Gal(b1-4)GlcNAc = molecular target: Gal(a1-4)Gal(b1-4)GlcNAc
# Procedure, shortened: as §1
# [12] = molecular target: Gal(b1-3)GlcNAc(b1-3)Gal(b1-3)GlcNAc
# Procedure, shortened: as §1
# [13] = molecular target: Gal(b1-3)GlcNAc(b1-3)Gal(b1-4)GlcNAc(b1-3)Gal(b1-4)GlcNAc(b1-2)[Gal(b1-3)GlcNAc(b1-3)Gal(b1-4)GlcNAc(b1-3)Gal(b1-4)GlcNAc(b1-6)]Man(a1-6)[Gal(b1-3)GlcNAc(b1-3)Gal(b1-4)GlcNAc(b1-3)Gal(b1-4)GlcNAc(b1-2)Man(a1-3)]Man(b1-4)GlcNAc(b1-4)[Fuc(a1-6)]GlcNAc
# Procedure, shortened: as §1
# [14] = molecular target: Gal(b1-4)GalNAc(b1-3)[Fuc(a1-2)]Gal(b1-4)GlcNAc
# Procedure, shortened: as §1
# [15] = molecular target: Gal(b1-4)GlcNAc(b1-2)Man(a1-3)[GlcNAc(b1-4)][Gal(b1-4)GlcNAc(b1-2)Man(a1-6)]Man(b1-4)GlcNAc(b1-4)GlcNAc
# Procedure, shortened: as §1
# [16] = molecular target: Gal(b1-4)GlcNAc(b1-2)[Gal(b1-4)GlcNAc(b1-4)]Man(a1-3)[Gal(b1-4)GlcNAc(b1-2)[Gal(b1-4)GlcNAc(b1-6)]Man(a1-6)]Man(b1-4)GlcNAc(b1-4)GlcNAc
# Procedure, shortened: as §1
# [17] = molecular target: Gal(b1-4)GlcNAc(b1-3)Gal(b1-4)GlcNAc(b1-3)Gal(b1-4)GlcNAc(b1-2)Man(a1-3)[Gal(b1-4)GlcNAc(b1-3)Gal(b1-4)GlcNAc(b1-3)Gal(b1-4)GlcNAc(b1-2)Man(a1-6)]Man(b1-4)GlcNAc(b1-4)GlcNAc
# Procedure, shortened: as §1
# [18] = molecular target: Gal(b1-4)GlcNAc(b1-6)Gal(b1-4)GlcNAc
# Procedure, shortened: as §1
# Gal3S(b1-3)GalNAc = molecular target: Gal3S(b1-3)GalNAc
# Procedure, shortened: as §1
# Gal3S(b1-3)GlcNAc = molecular target: Gal3S(b1-3)GlcNAc
# Procedure, shortened: as §1
# Gal3S(b1-4)Glc = molecular target: Gal3S(b1-4)Glc
# Procedure, shortened: as §1
# Gal3S(b1-4)Glc6S = molecular target: Gal3S(b1-4)Glc6S
# Procedure, shortened: as §1
# Gal3S(b1-4)GlcNAc6S = molecular target: Gal3S(b1-4)GlcNAc6S
# Procedure, shortened: as §1
# [19] = molecular target: Gal3S(b1-4)[Fuc(a1-3)]GlcNAc6S
# Procedure, shortened: as §1
# Gal3S4S(b1-4)GlcNAc = molecular target: Gal3S4S(b1-4)GlcNAc
# Procedure, shortened: as §1
# Gal3S6S(b1-4)GlcNAc = molecular target: Gal3S6S(b1-4)GlcNAc
# Procedure, shortened: as §1
# Gal4S6S(b1-4)GlcNAc = molecular target: Gal4S6S(b1-4)GlcNAc
# Procedure, shortened: as §1
# GalNAc(b1-4)GlcNAc6S = molecular target: GalNAc(b1-4)GlcNAc6S
# Procedure, shortened: as §1
# [20] = molecular target: GlcNAc(b1-2)Man(a1-3)[GlcNAc(b1-4)][GlcNAc(b1-2)Man(a1-6)]Man(b1-4)GlcNAc(b1-4)[Fuc(a1-6)]GlcNAc
# Procedure, shortened: as §1
# [21] = molecular target: GlcNAc(b1-3)Gal(b1-4)GlcNAc(b1-3)GalNAc
# Procedure, shortened: as §1
# Kdn(a2-3)Gal(b1-3)GalNAc = molecular target: Kdn(a2-3)Gal(b1-3)GalNAc
# Procedure, shortened: as §1
# [22] = molecular target: Man(a1-3)[Man(a1-6)]Man(a1-6)[Man(a1-3)]Man(b1-4)GlcNAc(b1-4)GlcNAc
# Procedure, shortened: as §1
# [23] = molecular target: Man(a1-3)[Man(a1-6)]Man(b1-4)GlcNAc(b1-4)[Fuc(a1-6)]GlcNAc
# Procedure, shortened: as §1
# [24] = molecular target: Neu5Ac(a2-3)Gal(b1-3)GalNAc
# Procedure, shortened: as §1
# [25] = molecular target: Neu5Ac(a2-3)Gal(b1-3)GalNAc6S
# Procedure, shortened: as §1
# [26] = molecular target: Neu5Ac(a2-3)Gal(b1-3)GlcNAc6S
# Procedure, shortened: as §1
# [27] = molecular target: Neu5Ac(a2-3)Gal(b1-3)[GlcNAc(b1-6)]GalNAc
# Procedure, shortened: as §1
# [28] = molecular target: Neu5Ac(a2-3)Gal(b1-3)[Neu5Ac(a2-6)]GalNAc
# Procedure, shortened: as §1
# [29] = molecular target: Neu5Ac(a2-3)Gal(b1-4)GlcNAc(b1-2)[Neu5Ac(a2-3)Gal(b1-4)GlcNAc(b1-4)]Man(a1-3)[GlcNAc(b1-4)][Neu5Ac(a2-3)Gal(b1-4)GlcNAc(b1-4)Man(a1-6)]Man(b1-4)GlcNAc(b1-4)GlcNAc
# Procedure, shortened: as §1
# [30] = molecular target: Neu5Ac(a2-3)Gal(b1-4)GlcNAc(b1-3)Gal
# Procedure, shortened: as §1
# [31] = molecular target: Neu5Ac(a2-3)Gal(b1-4)GlcNAc(b1-6)[Neu5Ac(a2-3)Gal(b1-3)]GalNAc
# Procedure, shortened: as §1
# [32] = molecular target: Neu5Ac(a2-3)Gal(b1-4)GlcNAc6S
# Procedure, shortened: as §1
# [33] = molecular target: Neu5Ac(a2-3)Gal(b1-4)[Fuc(a1-3)]GlcNAc(b1-6)[Neu5Ac(a2-3)Gal(b1-3)]GalNAc
# Procedure, shortened: as §1
# [34] = molecular target: Neu5Ac(a2-3)Gal6S(b1-4)[Fuc(a1-3)]GlcNAc
# Procedure, shortened: as §1
# [35] = molecular target: Neu5Ac(a2-3)[GalNAc(b1-4)]Gal(b1-4)GlcNAc
# Procedure, shortened: as §1
# Neu5Ac(a2-6)Gal = molecular target: Neu5Ac(a2-6)Gal
# Procedure, shortened: as §1
# [36] = molecular target: Neu5Ac(a2-6)Gal(b1-3)GlcNAc(b1-3)[Gal(b1-4)GlcNAc(b1-6)]Gal(b1-4)Glc
# Procedure, shortened: as §1
# Neu5Ac(a2-6)Gal(b1-4)Glc = molecular target: Neu5Ac(a2-6)Gal(b1-4)Glc
# Procedure, shortened: as §1
# [37] = molecular target: Neu5Ac(a2-6)Gal(b1-4)GlcNAc(b1-2)Man(a1-3)[Neu5Ac(a2-6)Gal(b1-4)GlcNAc(b1-2)Man(a1-6)]Man(b1-4)GlcNAc(b1-4)[Fuc(a1-6)]GlcNAc
# Procedure, shortened: as §1
# [38] = molecular target: Neu5Ac(a2-6)Gal(b1-4)GlcNAc(b1-3)Gal(b1-3)GlcNAc
# Procedure, shortened: as §1
# [39] = molecular target: Neu5Ac(a2-8)Neu5Ac(a2-3)Gal(b1-4)GlcNAc
# Procedure, shortened: as §1
binder,measurement,setting,value
"MAL-II (Maackia amurensis), P93248 (protein) ATSNSKPTQVLLATFLTFFFLLLNNVNSSDELSFTINNFVPNEADLLFQGEASVSSTGVLQLTRVENGQPQQYSVGRALYAAPVRIWDNTTGSVASFSTSFTFVVKAPNPTITSDGLAFFLAPPDSQIPSGRVSKYLGLFNNSNSDSSNQIVAVEFDTYFGHSYDPWDPNYRHIGIDVNGIESIKTVQWDWINGGVAFATITYLAPNKTLIASLVYPSNQTSFIVAASVDLKEILPEWVRVGFSAATGYPTQVETHDVLSWSFTSTLEANSDAATENNVHIARYTA",glycan array binding signal (z-score),[1],-0.182
same,glycan array binding signal (z-score),[2],0.051
same,glycan array binding signal (z-score),[3],-0.241
same,glycan array binding signal (z-score),[4],-0.171
same,glycan array binding signal (z-score),[5],-0.266
same,glycan array binding signal (z-score),[6],-0.177
same,glycan array binding signal (z-score),[7],-0.195
same,glycan array binding signal (z-score),[8],-0.261
same,glycan array binding signal (z-score),[9],-0.188
same,glycan array binding signal (z-score),[10],0.244
same,glycan array binding signal (z-score),[11],-0.252
same,glycan array binding signal (z-score),Gal(a1-4)Gal(b1-4)Glc,-0.133
same,glycan array binding signal (z-score),Gal(a1-4)Gal(b1-4)GlcNAc,-0.185
same,glycan array binding signal (z-score),[12],-0.172
same,glycan array binding signal (z-score),[13],0.068
same,glycan array binding signal (z-score),[14],-0.263
same,glycan array binding signal (z-score),[15],-0.267
same,glycan array binding signal (z-score),[16],-0.229
same,glycan array binding signal (z-score),[17],0.674
same,glycan array binding signal (z-score),[18],-0.23
same,glycan array binding signal (z-score),Gal3S(b1-3)GalNAc,8.15
same,glycan array binding signal (z-score),Gal3S(b1-3)GlcNAc,2.09
same,glycan array binding signal (z-score),Gal3S(b1-4)Glc,1.81
same,glycan array binding signal (z-score),Gal3S(b1-4)Glc6S,3.27
same,glycan array binding signal (z-score),Gal3S(b1-4)GlcNAc6S,6.03
same,glycan array binding signal (z-score),[19],2.12
same,glycan array binding signal (z-score),Gal3S4S(b1-4)GlcNAc,-0.162
same,glycan array binding signal (z-score),Gal3S6S(b1-4)GlcNAc,-0.222
same,glycan array binding signal (z-score),Gal4S6S(b1-4)GlcNAc,-0.156
same,glycan array binding signal (z-score),GalNAc(b1-4)GlcNAc6S,-0.292
same,glycan array binding signal (z-score),[20],-0.148
same,glycan array binding signal (z-score),[21],-0.159
same,glycan array binding signal (z-score),Kdn(a2-3)Gal(b1-3)GalNAc,3.27
same,glycan array binding signal (z-score),[22],-0.107
same,glycan array binding signal (z-score),[23],-0.337
same,glycan array binding signal (z-score),[24],3.54
same,glycan array binding signal (z-score),[25],5.77
same,glycan array binding signal (z-score),[26],-0.11
same,glycan array binding signal (z-score),[27],3.23
same,glycan array binding signal (z-score),[28],7.48
same,glycan array binding signal (z-score),[29],-0.282
same,glycan array binding signal (z-score),[30],-0.196
same,glycan array binding signal (z-score),[31],3.13
same,glycan array binding signal (z-score),[32],-0.215
same,glycan array binding signal (z-score),[33],0.889
same,glycan array binding signal (z-score),[34],-0.22
same,glycan array binding signal (z-score),[35],-0.213
same,glycan array binding signal (z-score),Neu5Ac(a2-6)Gal,-0.234
same,glycan array binding signal (z-score),[36],-0.18
same,glycan array binding signal (z-score),Neu5Ac(a2-6)Gal(b1-4)Glc,-0.184
same,glycan array binding signal (z-score),[37],-0.089
same,glycan array binding signal (z-score),[38],-0.178
same,glycan array binding signal (z-score),[39],-0.255
